Hit rate of the full screen: of about 330,000 compounds, about 1,900 (0.58%) were called active. Not shown: some 4% with an inconclusive outcome. No stated cut-off is given here; in the data, inconclusive means inhibition above about 70% without an active follow-up result; inactive means below that. Only a sample is shown. Potency and affinity values are given separately.
Experiment: M. tuberculosis growth inhibition, HTS (AID 449762);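 further: bacterial growth assessed after seven days of incubation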
Details: M. tuberculosis H37Rv growth inhibition, 7H9 media; at 25 µM; active compounds read high

| SMILES | inhibition |
| --- | --- |
| CN(C)c1cccc2c1c(NC(=O)c1ccc(F)cc1)nn2C | -5.17% (inactive) |
| Cc1nc2c(c(=O)[nH]1)C(c1ccc([N+](=O)[O-])cc1)c1c(c3ccccc3oc1=O)O2 (stereo not given) | 4.87% (inactive) |
| O=S(=O)(NC1CC(NS(=O)(=O)OCC(Cl)(Cl)Cl)C2CCCCC12)OCC(Cl)(Cl)Cl (stereo not given) | 4.68% (inactive) |
| CCC1Oc2ccc(C)cc2N(CC(=O)N2CCCC2)C1=O (stereo not given) | 9.77% (inactive) |
| COC1=Cc2c(ccc3ccc(=O)oc23)OC1(C)C | 1.79% (inactive) |
| CC1(C)Oc2ccc3ccc(=O)oc3c2/C(=C/O)C1=O | 2.64% (inactive) |
| O=C(OCc1nnc(-c2ccc(Cl)cc2)o1)C12CC3CC(CC(O)(C3)C1)C2 | 7.22% (inactive) |
| CCOC(=O)c1cc(C(=O)NC(C)c2ccccc2)c(C)[nH]c1=O (stereo not given) | -4.64% (inactive) |
| CCOC(=O)c1nnc(-c2ccc(C)cc2)nc1Sc1ccccc1Cl | 13.5% (inactive) |
| CCOC(=O)c1nnc(-c2ccccc2)nc1Sc1c(Cl)cccc1Cl | 4.17% (inactive) |
| CCOC(=O)c1c(NCc2ccccc2)n[nH]c1C | -5.08% (inactive) |
| CCOC(=O)c1nnc(-c2ccccc2)nc1NC | -30.8% (inactive) |
| O=C(CCN1C(=O)/C(=C\c2ccccc2Cl)SC1=S)Nc1cccnc1 | 2.83% (inactive) |
| CC(=O)C1C2c3ccccc3OC1(C)N=c1s/c(=C/c3cn(C)nc3C)c(=O)n12 (stereo not given) | 1.62% (inactive) |
| COC(=O)C1C2c3ccccc3OC1(C)N=c1s/c(=C/c3cn(C)nc3C)c(=O)n12 (stereo not given) | -3.81% (inactive) |
| COc1ccc(-c2cc3ccccc3oc2=O)cc1NC(=O)c1cccnc1 | 4.8% (inactive) |
| COc1ccc(-c2cc3ccccc3oc2=O)cc1NC(=O)c1ccc(Br)o1 | -2.95% (inactive) |
| Cn1c(-c2nonc2N)nc2ccccc21 | 0.49% (inactive) |
| COc1ccccc1C(c1c(N)n(C)c(=O)n(C)c1=O)C(C)[N+](=O)[O-] (stereo not given) | 43.9% (inactive) |
| CC(C(c1cccs1)c1c(N)n(C)c(=O)n(C)c1=O)[N+](=O)[O-] (stereo not given) | -8.45% (inactive) |
| O=C(CSCc1cc(=O)n2nc(C3CC3)sc2n1)Nc1ccc(F)cc1 | -2.05% (inactive) |
| CC(C)(C)OC(=O)N1CCC(NC(=O)c2[nH]cnc2C(=O)N[C@@H](Cc2ccccc2)C(=O)OCc2ccccc2)CC1 | -4.13% (inactive) |
| C[C@H](NC(=O)c1nc[nH]c1C(=O)NC1CCN(C(=O)OC(C)(C)C)CC1)C(=O)OCc1ccccc1 | -4.49% (inactive) |

| SMILES | inhibition |
| --- | --- |
| Cc1ccc(NC2CCCN(C(=O)c3cccc4nccnc34)C2)cc1C (stereo not given) | -9.4% (inactive) |
| NS(=O)(=O)c1ccc(-c2ccc(C=NC3CCS(=O)(=O)C3)o2)cc1 (stereo not given) | -12% (inactive) |
| NS(=O)(=O)c1ccc(-c2ccc(/C=C3\SC(=S)N(C4CCS(=O)(=O)C4)C3=O)o2)cc1 (stereo not given) | 0.18% (inactive) |
| O=C(CCc1nc2ccccc2c(=O)[nH]1)N1CCN(S(=O)(=O)c2cccc(F)c2)CC1 | -17.1% (inactive) |
| NC(=O)NC(CC(=O)NCCCc1ccccc1)c1ccc(Cl)cc1 (stereo not given) | 5.17% (inactive) |
| CS(=O)(=O)c1ccc(C(=O)Nc2cc(S(C)(=O)=O)ccc2Cl)cc1 | 2.11% (inactive) |
| COc1ccc(OC)c(C2C=C(c3ccc(C)c(C)c3)Nc3nnnn32)c1 (stereo not given) | 4.57% (inactive) |
| COc1ccccc1C1C=C(c2ccc(C)cc2)Nc2nnnn21 (stereo not given) | -0.45% (inactive) |
| COC(=O)C(C)(C)ONC(=O)Nc1ccc(C)cc1 | 0.62% (inactive) |
| COc1ccc(Cl)cc1N(CC(=O)NC(C)(C)C)S(=O)(=O)c1ccc(C)c([N+](=O)[O-])c1 | -3.67% (inactive) |
| CCC(CC)C(=O)Nc1nnc(SCC(=O)N2CCN(c3ccccc3OC)CC2)s1 | 4.18% (inactive) |
| Cc1ccc(C(=O)CC(=O)c2ccccc2)cc1 | 61.8% (inactive) |
| Cc1ccc(C(=O)Nc2ccccc2Sc2ccccc2)cc1 | 9.64% (inactive) |
| COc1ccc(C)cc1NC(=O)c1ccc(NC(=O)CC2SC(N3CCCC3)=NC2=O)cc1 (stereo not given) | 1.94% (inactive) |
| CCN(CC)CC1C(=O)N(c2ccc(OC)cc2)C1c1ccccc1 (stereo not given) | -4.16% (inactive) |
| COCCn1c(=O)[nH]c2cc(C(=O)N3CCN(c4ccccc4)CC3)ccc2c1=O | 5.58% (inactive) |
| COc1ccccc1CNC(=O)/C=C/c1ccc(Br)o1 | 3.6% (inactive) |
| Cc1cc(/C=N/O)c(C)n1-c1ccccc1 | -2.51% (inactive) |
| CN(C)c1ccc(/C=C/c2ccc3ccccc3[n+]2C)cc1 | 66.1% (inactive) |
| CC(C)[C@H](NC(=O)c1cc2cc(Cl)ccc2n1C)C(=O)N[C@@H](C(=O)O)c1ccccc1 | -9.63% (inactive) |
| CCc1ccc(/C=C2/Sc3ccccc3N(CC(=O)NCCCN3CCOCC3)C2=O)cc1 | 38.4% (inactive) |
| CC(C)(C)c1cc(-c2nc(N)nc(N)n2)cc(C(C)(C)C)c1 | 9.97% (inactive) |
| CC(C)(C)c1ccc(-c2nc(N)nc(N)n2)cc1 | -3.01% (inactive) |

| SMILES | inhibition |
| --- | --- |
| CCOC(=O)C1CCCc2c1[nH]c1c(C(=O)O)cccc21 (stereo not given) | 9.6% (inactive) |
| NC(=O)c1cccc2c3c([nH]c12)CCCC3 | -3.75% (inactive) |
| CCOc1ccc(CCNC(=O)C2=C(C)C(=O)OC23CCCCC3)cc1OCC | -0.34% (inactive) |
| C[C@H](CO)N1C[C@H](C)[C@@H](CN(C)C(=O)Nc2ccccc2)Oc2ccc(NC(=O)Cc3ccccc3)cc2C1=O | 0.43% (inactive) |
| CCOC(=O)Cn1nc(/C=C/c2ccc(OC)cc2)ccc1=O | -1.75% (inactive) |
| Cc1nn(C(C)(C)C)c(NC(=O)c2ccc(Cl)cc2)c1Br | -3.55% (inactive) |
| Cc1nn(C)c(NC(=O)c2ccccc2Cl)c1Br | -4.03% (inactive) |
| COc1cc(C)ccc1OCC(=O)Nc1ccccc1N1CCOCC1 | 0.365% (inactive) |
| Cc1ccccc1CSc1nnc(C)c(=O)n1N | 0.74% (inactive) |
| Cc1nnc(SCc2c(Cl)cccc2Cl)n(N)c1=O | -0.46% (inactive) |
| O=C(CSc1nc(-c2ccco2)cc(C(F)(F)F)n1)NC1CCCC1 | -5.38% (inactive) |
| Cc1ccc(CNC(=O)CCc2c(C)nc3c(c(C)nn3-c3ccc(C)cc3)c2C)cc1 | 0.88% (inactive) |
| Cc1nc2c(c(C)nn2-c2ccccc2)c(C)c1CCC(=O)Nc1ccc(CN2CCCC2)cc1 | 55.7% (inactive) |
| CCN(CC)S(=O)(=O)c1ccc(C(=O)N2CCN(CCN3C(=O)c4cccc5cccc(c45)C3=O)CC2)cc1 | -0.01% (inactive) |
| Cn1c(CCNC(=O)c2cccs2)nnc1SCC(=O)Nc1nc(-c2ccccc2)cs1 | -0.83% (inactive) |
| Cc1cc(C)n2nc(C(=O)OCC(=O)Nc3ccc(C)c(F)c3)nc2n1 | -2.78% (inactive) |
| COc1ccc(/C=C/C(=O)c2sc(-c3ccccc3)nc2C)cc1 | -17.3% (inactive) |
| Cc1nc(-c2ccccc2)sc1C(=O)/C=C/c1ccc(Cl)cc1 | 36.1% (inactive) |
| COc1ccc(NC(=O)c2sc(-c3ccccc3)nc2C)c(OC)c1 | 3.27% (inactive) |
| Cc1ccc(N/C=C/C(=O)c2sc(-c3ccccc3)nc2C)cc1 | 11.4% (inactive) |
| Cc1ccc(S(=O)(=O)CCC(=O)NCc2ccco2)cc1 | -10.5% (inactive) |
| O=C(Nc1ccc(N2CCOCC2)c(Cl)c1)c1ccc(-n2cnnc2)cc1Cl | 2.83% (inactive) |
| COc1ccc(-n2c(CNCCc3ccc(C)cc3)nc3ccccc3c2=O)cc1 | 14.6% (inactive) |

| SMILES | inhibition |
| --- | --- |
| COc1ccc(CN2CCN(c3ccc(F)cc3)CC2)c(OC)c1OC | 0.31% (inactive) |
| COc1ccc(CN2CCN(S(=O)(=O)c3ccc(F)cc3)CC2)c(OC)c1OC | 9.52% (inactive) |
| Cc1ccc(S(=O)(=O)N2CCOCC2)cc1NC(=O)C(c1ccc(Cl)cc1)C(C)C (stereo not given) | -2.19% (inactive) |
| CCOC(=O)[C@H]1[C@H]2COc3ccc(OC)cc3[C@@H]2N2C(=O)c3ccccc3NC(=O)[C@@]12C | 3.81% (inactive) |
| CC(NC(=O)c1cc(COc2ccc3ncccc3c2)on1)c1ccc(F)cc1 (stereo not given) | 6.82% (inactive) |
| Cc1cc(C)n(CCNC(=O)c2cc(COc3ccc4ncccc4c3)on2)n1 | 4.76% (inactive) |
| Cc1ccc(/C=N/NC(=O)Cc2ccc(Cl)cc2)c(O)c1 | -1.94% (inactive) |
| O=C(COc1ccccc1F)Nc1ccc(S(=O)(=O)Nc2nccs2)cc1 | 3.76% (inactive) |
| O=C(C1=C[C@@H](c2ccc(C(F)(F)F)cc2)C[C@@H](OCc2ccc(CO)cc2)O1)N1CCN(Cc2ccccc2)CC1 | 5.34% (inactive) |
| Cc1ccc(C(=O)Nc2cc(C(F)(F)F)ccc2-n2cncn2)o1 | -8.09% (inactive) |
| O=C(Nc1cc(C(F)(F)F)ccc1-n1cncn1)c1ccc(Br)cc1 | -2.45% (inactive) |
| Cc1c(C(=O)O)oc2ccc(S(=O)(=O)NCCC3=CCCCC3)cc12 | -7.6% (inactive) |
| CC(=O)N1CCCc2cc(S(=O)(=O)NC(C(=O)NCc3ccc(C)cc3)C(C)C)ccc21 (stereo not given) | 9.01% (inactive) |
| Cc1ccc(C(=O)Cn2cncn2)cc1 | 9.3% (inactive) |
| CCCCn1c(O)c(/C=C2\C=Nc3ccccc32)c(=O)[nH]c1=O | 12.7% (inactive) |
| Cn1c(O)c(/C=C2/C=CC=N2)c(=O)[nH]c1=O | 17.3% (inactive) |
| Cc1ccccc1C(=O)N1CCC(C(=O)Nc2nccs2)CC1 | -0.78% (inactive) |
| CC(=O)N1CCN(C(=O)CN2C(=O)NC(C)(c3ccc4ccccc4c3)C2=O)CC1 (stereo not given) | 6.21% (inactive) |
| Cc1ccc(CNCC(=O)Nc2ccc(C)cc2Br)cc1 | 2.37% (inactive) |
| S=C(Nc1cccc(Cl)c1)Nc1cccc2cnccc12 | 10% (inactive) |
| Cc1ccc(NC(=S)Nc2cccc3cnccc23)cc1 | 1.12% (inactive) |
